# Results: the supplement of paper PMC6992640
# System: HCI01 (cells of a triple-negative basal-like breast cancer xenograft)
# Assay: cell viability of combination (% of vehicle); higher = less cytotoxic
# Conditions: 1 µM; 72 h; partner dose: 10 nM
# Protocol: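 PDX cells were treated for 72 h with each drug at 1 µM plus afatinib (10 nM; 1 µM for WHIM30). Luciferase viability is expressed as percent of vehicle.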
row,SMILES,cell viability of combination
1,CCCCCCCCCCCC[N+](C)(C)CCOc1ccccc1.[Br-] [Domiphen Bromide] + CN(C)C/C=C/C(=O)Nc1cc2c(Nc3ccc(F)c(Cl)c3)ncnc2cc1O[C@H]1CCOC1 [Afatinib],51
2,CCCCCCCCCCCCCCCC[N+](C)(C)C.[Br-] [Cetrimonium Bromide (CTAB)] + CN(C)C/C=C/C(=O)Nc1cc2c(Nc3ccc(F)c(Cl)c3)ncnc2cc1O[C@H]1CCOC1 [Afatinib],50.1
3,CCCCCCCCCCCCCCCC[n+]1ccccc1.[Cl-] [Cetylpyridinium Chloride] + CN(C)C/C=C/C(=O)Nc1cc2c(Nc3ccc(F)c(Cl)c3)ncnc2cc1O[C@H]1CCOC1 [Afatinib],52
4,Cc1cc(C(C#N)c2ccc(Cl)cc2)c(Cl)cc1NC(=O)c1cc(I)cc(I)c1O (stereo not given) [Closantel] + CN(C)C/C=C/C(=O)Nc1cc2c(Nc3ccc(F)c(Cl)c3)ncnc2cc1O[C@H]1CCOC1 [Afatinib],50.6
5,Cc1cc(C(C#N)c2ccc(Cl)cc2)c(Cl)cc1NC(=O)c1cc(I)cc(I)c1[O-].[Na+] (stereo not given) [Closantel Sodium] + CN(C)C/C=C/C(=O)Nc1cc2c(Nc3ccc(F)c(Cl)c3)ncnc2cc1O[C@H]1CCOC1 [Afatinib],53.2
